Reference: the supplement of paper PMC11417369
Whole data set: some 25,000 sequences, median “ln(normalized median fluorescence intensity)” near 9.7, cut for the highest 2% near 11. The sample holds the highest values, similar sequences and a random draw of the others, so the mix is not that of the screen.

test system: PfAP2-HC AP2 domain (GST-tagged); assay: gcPBM binding intensity (ln(normalized median fluorescence intensity)); higher = stronger DNA binding
Method in brief: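 Using an Agilent 4 × 180k array, primer-extended double-stranded 36-bp intergenic genomic probes and negative controls were exposed for 1 h to GST-fused P. falciparum DNA-binding domains expressed in E. coli. Binding was carried out in 1× PBS with 1% milk, 0.2 mg/ml BSA, 0.5% salmon testes DNA and 0.03% Triton X-100, and protein was detected with Alexa488 anti-GST antibody and a 488 nm scan. Binding intensity is the highest Masliner-normalised natural-log median intensity across replicate spots of either probe orientation.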

Sequence	gcPBM binding intensity (ln)
TTTGTGTGTGCGTGTGCATGTTGTTTTTTTCTATAA [TGCATGCA_site17]	11.7
AAATATTTATACCACACACACATACCTCTATTTGTA [CACACA_site6957]	10.7
AAGACACAAAAACACACACACATACATACATACATA [CACACA_site454]	10.3
ATAAATATTGGGTGCACACACATAATATATATATAT [CACACA_site2272]	10.2
TATAGATACATATACACACACACACCGACATATATA [CACACA_site9138]	10.8
AAAATCTATATTAACACACACACAAAAAAAAAAAAA [CACACA_site6738]	10.6
TTGTGATTATATAATCGTACATAATTTTAATCACAC [XGTACX_site398]	9.58
TAGATACAGAAACACACACACACATACATATATACA [CACACA_site3437]	10.6
ATATATATTTATTTATGTACGAATAAATTTACGAAT [XGTACX_site5190]	9.51
AATAAATATATATACACACCCATATATATATATATA [CACACA_site2595]	9.63
TATTATTTTTCATATGCATGCAAAAATAAAAAAATA [TGCATGCA_site350]	9.31
TCTTTTTTTTTACATACTTTTTTCCTTTTTTTTTTA [CACACA_negctrl_site1429]	9.71
TTGTAAGAAAAACACACACACACATATATATATATA [CACACA_site795]	10.3
TATGGTAAATACAACACACACACATATGTATTTATA [CACACA_site4666]	10.3
GTTTGATTAAACTTGACACACATATATATAAATATA [CACACA_site1784]	9.65
AATATAAATTTATATTGTACATATTTTATTATATGT [XGTACX_site905]	9.67
TATATTAATAGACACACACACATATTTATATTTATA [CACACA_site6859]	11.1
TTTAAATACAGACATACACACATACACCCACATATA [CACACA_site8078]	10.2
TTTAAGCAAAAACACACACACATATATATATATATA [CACACA_site349]	11.1
AAAAATAATGCACATATATATAATATGTATATGTAT [CACACA_negctrl_site443]	9.75
AACGAAGCATAAAATGTTATGTATATATATAAATAT [TGCATGCA_negctrl_site304]	9.79
AAAATATAATATATTACACACATATATTTTATAAGT [CACACA_site668]	9.82
GAAAATTTATATTGCACACATAGGGAATAAAAAAAA [CACACA_site2146]	9.99
ATTTACATAAATTGCATATATCGATGTAAATAAATA [CACACA_negctrl_site1150]	9.5

Sequence	gcPBM binding intensity (ln)
GGATATTCATTAACCACACACACAAAAAAAATAAAA [CACACA_site3800]	11.2
TATAAATAAATTTATACACACACACCCATATATATA [CACACA_site8183]	10.3
TTCCACATTTTACAGACACACACAATTTATATTACG [CACACA_site8572]	10.1
ATAAGCATCTTTTGTGTGCACATAACAAAAAAAAAA	9.85
ATAGTATAACAGCAATGTACACATATTTGTGTATAT [XGTACX_site7899]	10
TAAATATATATATATAGTACAATATAATTATGATAT [XGTACX_site258]	9.75
TTTAATTTATATTTTGTGCACATCTTATTATATATA [GTGCAC_site9630]	9.88
GACACCCATAAATATACACACGCACAACACAAAATA [CACACA_site8944]	9.98
GATGATACGATTATCACACATTTATACTTTCTACAT [CACACA_site5669]	9.85
CGCACAGACGGACACACACACACATATATATATATA [CACACA_site5249]	11.1
TTCATTTTCATATATTGTACAAAATTTTATAAGGTT [XGTACX_site4522]	9.58
AAAAAAAAAAAACATACACACATACATACAGATATA [CACACA_site4681]	10.1
ATAATATGAAAACACACACACACACTAATAAAAAAA [CACACA_site8617]	11.5
TAAATATATGCATATACACACAACAAAAAAATATAT [CACACA_site2341]	10.1
AAACATAAGAGACACACACACATATATAAATAAATA [CACACA_site7674]	10.5
TCAAAGCACCCATACACACACATATATATATATATA [CACACA_site4317]	10.5
AATAAAAAAAAAAAAAAAAAAAAAAAGACACTAAAA [CACACA_negctrl_site1075]	9.53
AAAAAAAGAAAAAAAACACACACAAATATAAATAAA [CACACA_site8309]	10.9
GGAAGGATATAACATACACACACACCCATATATATA [CACACA_site9376]	10.3
ATACTAAAGAAACACACACACATATATATATAGAAT [CACACA_site100]	10.9
ATTAGTGACATTATTACACACAAAAGAAAACAGAAA [CACACA_site3984]	9.99
ATAAATAAAGGACACACACACACACTAATAAAAAAA [CACACA_site8840]	11.4
GTACCTATTTCATACACACACACACCCAAACAAACA [CACACA_site976]	10.5
AAAAAAAATAAACACACACACATACCCATAAATATA [CACACA_site5980]	10.4

Sequence	gcPBM binding intensity (ln)
TACACATACAGACATACACACATACACATATACACA [CACACA_site6918]	10.5
ACGATGAATATGTAAAGTACGCAAATGTAACAATAT [XGTACX_site728]	9.91
ATCAAGCACCAACACACACACACACCCCCACCCACA [CACACA_site370]	11.3
AATATGTGAATATAATCACACACAATACGGAAACAC [CACACA_site8875]	10.7
ACATTATATAAAATATGTACATATAAAAAATTCTAT [XGTACX_site1617]	9.77
TATTATTTATATGATACACACGTACATATACACATA [CACACA_site9275]	9.86
TTTTTGTTATATAAAGTGCAGTGACAAGCAGTTTAA	9.56
AAAAAAAAAAAACACACACACACACTAATATATAAA [CACACA_site8302]	10.9
ATACAATACAAAAACACACACAAAAAAAGAAAAGGA [CACACA_site2156]	10.4
AAAAGGAAAAATATCACACATATATATATATATATA [CACACA_site5586]	9.69
ATAATAAGCAAACACACACACACAAAAAAAAAAAAA [CACACA_site720]	11.6
AAAAAAAAAAAACACACACACAAAATAAACAAACAA [CACACA_site2721]	10.5
ATATCTTATGTTATCACACACACACGCACAAAACAG [CACACA_site6800]	10.3
CACAGACACGGACACACACACATATATAATATATAT [CACACA_site4495]	10.8
AAATTACAAATACAAACACACAAATGTTTTTCATTC [CACACA_site3552]	9.77
TACCCACGTATATATATACACACTAATATACACCCA [CACACA_site9381]	9.88
CTATATGTTAAATTCTCACACATTATTACAATTTAA [CACACA_site5979]	9.67
CATTTGCCCAGGCACACACACATAAAAAGAAAAATA [CACACA_site356]	10.2
AACATATAAAAATATGCACACACAGGAATACAAACA [CACACA_site8127]	11.2
CAAAAAAATGTGAAGGCATGCAAATATGTAAAATAA [TGCATGCA_site921]	10.9
AAAAGGAACAGACACACACACATATATAAATATGTA [CACACA_site7656]	10.5
TATACATACATACATACACACACACCGATATATATA [CACACA_site7896]	10.2
AAAAAAAAAAAAAATACACACAAACACAAATTAAAT [CACACA_site5982]	10.8
TGTATTAATAAAAATACACACATCATATTATATAAA [CACACA_site3534]	9.73

Sequence	gcPBM binding intensity (ln)
TATTTATATAGACACACACACATATATTTATATTTT [CACACA_site7240]	10.4
AATAAAAAAGAATATACACACATAAATATAAAATAT [CACACA_site683]	10
AAAAAATTTATAAAAGCACACAAAATAAAAAAAAAT [CACACA_site8420]	9.78
CACAGATAAATTAACACACACACACCCATATATATA [CACACA_site3960]	10.5
TATATATATAGACACACACACATATAAATAAATAAA [CACACA_site444]	10.4
ACATCAAGCAGACACACACACACACGCACACGCACA [CACACA_site6309]	11.2
CACACTTTATAATGTTGTACGATACATTATACCAAA [XGTACX_site941]	9.67
AATATAAATAAACACACACACATATATATATATATT [CACACA_site2906]	11
ATAAATATGGAGCACACACACATAAACATACCTATA [CACACA_site6336]	10.8
CTCAACATATACGTAACACACATATAAATATAAATA [CACACA_site7749]	9.89
CACATACACATACAAACACACATTATATATATATAT [CACACA_site8460]	10.4
GAATAATATGGACATACACACATATACATACATATA [CACACA_site2114]	10.1
GCTTGGATATATTAATGTACTTATATATTATGTTGT [XGTACX_site3768]	9.82
TAAGAAATAAATAGTACACACATAGACACCCACCCA [CACACA_site8429]	11.3
TTTTTAAAATATTTAACACACAATTTTAATGCATAA [CACACA_site6036]	9.61
TAAATATATAAATACACACACACCAAAGCAATAGAT [CACACA_site5605]	10.5
TGTTGTAACAAAAGTACACACACATTTCTATAAATT [CACACA_site8894]	9.86
CATACACAAGAAAATTCACACACACCCATATATATA [CACACA_site9288]	11.3
AAGAATGTTAATAGTACACACAATTATTATATAAAT [CACACA_site3739]	9.93
AATATATGGTTTCATGATATAAAATTCAATTTAATG [GTGCAC_negctrl_site610]	9.51
TATCTCATAGTATACACACACACACGCGCACATATA [CACACA_site6917]	10.5
CATATACGCAAACACACACACATATATATATATATA [CACACA_site501]	11.6
AAAAAAAATACATACACACACACACCCACATATATA [CACACA_site3561]	10.6
